Measured values from PubChem BioAssay (NCI).
Compounds without any hit were thinned out: in the full panel of roughly 83,000, 20% have a hit.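 The endpoint reported here, percent growth, reads 100 for growth as untreated, 0 for no net growth and -100 for all cells dead.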 Unmarked numbers belong to inactive results. Activity calls are given as the source filed them. How the source made its calls: active means growth percent below 10; inactive means the rest.

What was measured:
Experiment in all cases: NCI-60 one-dose screen, 48 h (100 = growth as untreated, 0 = no growth, -100 = all killed)
Conditions in all cases: 10 µM unless noted
DU-145 prostate = test system: DU-145 prostate
K-562 leukemia = test system: K-562 leukemia
MALME-3M melanoma = test system: MALME-3M melanoma
MDA-MB-231 breast = test system: MDA-MB-231 breast
RXF 393 renal = test system: RXF 393 renal
SF-268 CNS = test system: SF-268 CNS
SF-295 CNS = test system: SF-295 CNS
SF-539 CNS = test system: SF-539 CNS
UACC-257 melanoma = test system: UACC-257 melanoma
M14 melanoma = test system: M14 melanoma
HCT-15 colon = test system: HCT-15 colon
HT29 colon = test system: HT29 colon
SNB-75 CNS = test system: SNB-75 CNS
SNB-19 CNS = test system: SNB-19 CNS
U251 CNS = test system: U251 CNS
PC-3 prostate = test system: PC-3 prostate
SK-MEL-5 melanoma = test system: SK-MEL-5 melanoma
UACC-62 melanoma = test system: UACC-62 melanoma
LOX IMVI melanoma = test system: LOX IMVI melanoma
SK-MEL-28 melanoma = test system: SK-MEL-28 melanoma

SMILES | growth (DU-145 prostate) [%] | growth (K-562 leukemia) | growth (MALME-3M melanoma) [%] | growth (MDA-MB-231 breast) [%] | growth (RXF 393 renal) [%] | growth (SF-268 CNS) [%] | growth (SF-295 CNS) | growth (SF-539 CNS) [%] | growth (UACC-257 melanoma) [%] | growth (M14 melanoma) | growth (HCT-15 colon) | growth (HT29 colon) | growth (SNB-75 CNS) [%] | growth (SNB-19 CNS) [%] | growth (U251 CNS) | growth (PC-3 prostate) | growth (SK-MEL-5 melanoma) | growth (UACC-62 melanoma) | growth (LOX IMVI melanoma) | growth (SK-MEL-28 melanoma) [%]
COc1cccc(C2CC(c3cc(OC)c(OC)c(OC)c3)=NN2)c1 (stereo not given) | 104 | 14.5% | 91.6 | 98 | 83.8 | 93 | 81.8% | 92.2 | 99.4 | 83% | 67.3% | 37.1% | 74.4 | 77.2 | 85.6% | 69.1% | 83.7% | 82.4% | 61% | 101
O=C(Nc1ccc(-n2ccc3c(NC(=O)c4ccccc4)ncnc32)cc1)c1ccc(Cl)c(C(F)(F)F)c1 | 23.1 | 7.82% (active) | 26.9 | 12.2 | 19 | 18.7 | 11.7% | 31.9 | 46 | 9.79% (active) | 3.27% (active) | -50.6% (active) | 66.5 | 24.7 | -62.9% (active) | 29.1% | 26.3% | 5.8% (active) | -9.6% (active) | 62.5
OCCOCC(F)(F)F | 109 | 97.2% | 99.6 | 124 | 113 | 102 | 103% | 96.7 | 118 | 112% | 108% | 105% | 88.3 | 117 | 105% | 97.8% | 107% | 113% | 112% | 98.5
CCOC(=O)NNc1nncc2ccccc12 | 115 | 81.9% | 99.5 | 101 | 109 | 107 | 103% | 108 | 93.3 | 108% | 101% | 104% | 120 | 99.2 | 97.2% | 97.7% | 105% | 101% | 90.8% | 122
CC1OC(n2c3ccccc3c3c4c(c5c6ccccc6[nH]c5c32)C(=O)N(CCN[C@@H]2CCC[C@H]2N)C4=O)CC(O)C1O (stereo not given in full) | 31.8 | 1.43% (active) | 24.9 | 16.4 | 33.7 | 30.6 | 8.14% (active) | 17.8 | 29.8 | 18.7% | 70.2% | 0.0923% (active) | 12.5 | 14.8 | 7.39% (active) | 9.72% (active) | -48.6% (active) | 17.9% | 0.411% (active) | 45.3
CN1C(=O)C2(NN=C(c3cccc4ccccc34)S2)c2ccccc21 (stereo not given) | 50.3 | 11.8% | 63.5 | 46 | 79 | 37.6 | 29.7% | 49.1 | 50.6 | 17.3% | 28.3% | 50.8% | 73.4 | 33.7 | 9.26% (active) | 19.7% | 41.8% | 17.2% | 31.3% | 32.4
O=C1CCC(=O)N1C1CCCCC1 | 107 | 107% | 82.6 | 103 | 109 | 97.6 | 97.5% | 101 | 108 | 94.5% | 112% | 112% | 88.5 | 99.9 | 107% | 99.8% | 96.8% | 97.7% | 98.4% | 108
O=C(O)c1ccccc1C(=O)c1ccc(I)cc1 | 109 | 104% | 98.3 | 110 | 108 | 106 | 102% | 98.9 | 117 | 98.2% | 100% | 90% | 98.1 | 110 | 102% | 91.2% | 102% | 105% | 91% | 107
